Measurements published in PubChem BioAssay AID1345083 (National Center for Advancing Translational Sciences (NCATS), 2018).
Out of some 94,000 compounds screened, about 6,200 (6.6%) were called active. Not shown: some 31% with an inconclusive outcome. The call rests on the fitted dose curve; in most records, active means well fitted inhibition curve with a large enough effect; inconclusive means small, poorly fitted or top-dose-only effect; inactive means flat fitted curve, though single readings scatter. Shown is part of a subset that was picked to be rich in actives. A call without a number means that no potency is given here.

assay: Cytotoxic Profiling in HEK 293 Cell Line of Diverse Libraries Using Quantitative High-Throughput Screening; conditions: HEK 293 viability, ATP luminescence (CellTiter-Glo), 48-72 h; series mostly up to 115 µM; further: nearly all actives have a fitted effect of over 60% in size
Summary of the method: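 qHTS cytotoxicity; HEK 293, 250 cells/well; compound pinned; 48 or 72 hr, 37 degree Celsius, 5% CO2, 95% humidity; CellTiter-Glo, 10 min RT; luminescence (ATP).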
Potency means the concentration at half of the fitted maximal effect.

Row | Compound | Potency
1 | O=C(NC1CCCN(CCn2nc3n(c2=O)CCCC3)C1)c1ccc(F)cc1 (configuration not stated) | inactive
2 | Cc1cccc(-c2noc([C@@H]3Cc4nc[nH]c4CN3C(=O)CCC(=O)O)n2)c1 | inactive
3 | NCC(=O)N1CCCC2(Cc3ccccc3CN2C(=O)c2cccc(Cl)c2)C1 (configuration not stated) | 70.8 µM (active)
4 | CN(C)C(=O)c1nc(-c2cccnc2)c2ccccn12 | inactive
5 | O=C(Cc1cccc(Cl)c1)N1CCC2(CC1)CN[S+](=O)([O-])c1cccnc1O2 | inactive
6 | CCC(CC)C(=O)N[C@H]1C[C@@H](Cc2cc(COc3ccccc3)on2)C1(C)C | 31.6 µM (active)
7 | Cn1ncc2c(C(=O)NCc3ccccc3)cc(-c3ccc(C(F)(F)F)cc3)nc21 | 79.4 µM (active)
8 | CC(=O)Nc1ccc(CN2CCn3c(nnc3-c3ccccc3)C2)cc1 | inactive
9 | Cc1ccc(S(=O)(=O)Cc2noc([C@@H]3C[C@@H](O)CN3Cc3cccs3)n2)cc1 | inactive
10 | COCCn1c(=O)n([C@H]2CCCN(C(=O)c3cc(C)n(C)n3)C2)c2ncccc21 | inactive
11 | COCC(=O)N1CCN(C(=O)c2cccc(-c3ccc(OC)nn3)c2)CC1 | inactive
12 | O=C(O)[C@@H]1CN(C(=O)CCCn2cncn2)C[C@H]1c1ccc2c(c1)OCO2 | inactive
13 | O=C1Nc2ccccc2CC12CCN(CC1CCCCC1)CC2 | inactive
14 | COc1cccc(S(=O)(=O)N2CCC(n3cnnc3C3CC3)CC2)c1 | inactive
15 | COc1ccc(C(=O)N2CC(c3nnc(-c4ccncc4)o3)C3(CCOCC3)C2)cn1 (configuration not stated) | inactive
16 | COCc1cc(=O)n(CC(=O)Nc2ccc(Cl)cc2)c(N2CCOCC2)n1 | inactive
17 | COc1ccccc1-c1ccc(CN2CCCCC2C(=O)NCc2cccc(Cl)c2)cc1 (configuration not stated) | 22.4 µM (active)
18 | N#Cc1ccc(CN2CC3CCC(C2)N3c2ccc(C(F)(F)F)cc2)cc1 | inactive
19 | C=CCN1CCC2(CCC1=O)CN(Cc1ncc[nH]1)CCN2C (configuration not stated) | inactive
20 | O=C(NCC1CCNCC1)c1ccc(C2CCNC2)cc1 (configuration not stated) | inactive
21 | Cc1noc(C)c1S(=O)(=O)N1CCCC(c2nn[nH]n2)C1 (configuration not stated) | inactive
22 | CC(C)CC(=O)NCC1Cn2cccc2CN1Cc1ccccc1 (configuration not stated) | inactive
23 | Cc1ccc(CC(=O)N2CCC(Cc3nc(-c4cnccn4)no3)CC2)cc1 | inactive

Row | Compound | Potency
24 | COc1ccc(CCNC(=O)C2CC(=O)N(c3n[nH]c4cccc(F)c34)C2)cc1 (configuration not stated) | inactive
25 | FC(F)(F)c1ccc(CN2CCn3c(nnc3-c3ccccc3)C2)cc1 | 89.1 µM (active)
26 | O=C(NCCCn1cccn1)C1CCCCc2nnc(-c3ccccc3)n21 (configuration not stated) | inactive
27 | COc1ccc(C(=O)N2CCCC(Cc3nc(C4CCOCC4)no3)C2)cc1 (configuration not stated) | inactive
28 | Cc1cc(C)cc(-c2ccc(CN3CCCC(NC(=O)c4ccccc4)C3)cc2)c1 (configuration not stated) | 28.2 µM (active)
29 | COC(=O)c1n[nH]c2c1CN(C(=O)[C@H]1CCC[C@@H](O)C1)CC2 | inactive
30 | COc1ccc(-c2ccc(C(=O)N3CCN(C(=O)c4ccccc4OC)CC3)cc2)nn1 | inactive
31 | COc1cccc(NC(=O)NC[C@H]2O[C@@H](CO)[C@@H](O)[C@H]2N(C)CCN(C)C)c1 | inactive
32 | CC(=O)N1CCC2(CC1)CN(C(=O)Cc1cccc(Cl)c1)CCO2 | inactive
33 | COc1ccc(-c2cc(N3CCC(NC(=O)c4ccc(N(C)C)cc4)C3)n[nH]2)cc1 (configuration not stated) | 70.8 µM (active)
34 | N#Cc1ccc(-c2nc(C(=O)NC3CCCCCC3)no2)cc1 | inactive
35 | Cc1cccc(-c2noc([C@@H]3Cc4nc[nH]c4CN3C(=O)Nc3ccccc3)n2)c1 | inactive
36 | CC(C)CC(=O)N1CCN(c2nnc3ccccn23)CC1 | inactive
37 | O=C1CCN(C(=O)c2nccc3ccccc23)CCOCCN1 | inactive
38 | O=C1CCN(C(=O)C2CCN(S(=O)(=O)Cc3ccccc3)CC2)CCCCCCN1 | inactive
39 | COCCc1noc(CC2CCOC3(CCN(C(=O)C4CCCC4)CC3)C2)n1 (configuration not stated) | inactive
40 | O=C1CCCCC(CNC(=O)c2cccc(F)c2)N1 (configuration not stated) | inactive
41 | Cc1cnc(C(=O)NC2C[C@H]3CC[C@@H](C2)N3C(=O)c2cc(C)n(C)n2)cn1 (some centres not stated) | inactive
42 | Cc1noc(C)c1[S+](=O)([O-])NC1CCN(Cc2ccc(-c3ccsc3)cc2)C1 (configuration not stated) | 39.8 µM (active)
43 | O=C(C1CCCO1)N1CCC2(CC1)NCCc1c2[nH]c2ccccc12 (configuration not stated) | inactive
44 | CCc1nc(-c2c3n(c(=O)n(CC(=O)Nc4cccc(Cl)c4C)c2=O)CCCC3)no1 | inactive
45 | COCc1ccc2c(c1)c(OC(C)(C)C(=O)NC1CCC(O)CC1)nn2Cc1cccnc1 (configuration not stated) | inactive
46 | COCC(=O)N1CCCN(Cc2ccncc2)C(c2ccccc2)CC(=O)NCC1 (configuration not stated) | inactive

Row | Compound | Potency
47 | COc1ccc(-c2ccc3c(n2)CN(CCOc2ccccc2)C(=O)CO3)cc1F | 79.4 µM (active)
48 | CCN1CC2(CCN(C(=O)[C@H]3Cc4ccccc4CN3)CC2)CC1=O | inactive
49 | CN(CCc1cn[nH]c1)c1ccc(-c2nc(-c3ccccc3F)no2)cn1 | 31.6 µM (active)
50 | CCOc1ccccc1C(=O)N1Cc2cnc(Cc3ccc(OC)cc3)nc2C1 | inactive
51 | Cc1nc(-c2ccccc2OC2CN(S(=O)(=O)c3cn(C)cn3)C2)no1 | inactive
52 | CC1(c2cccnc2)N(Cc2ccccc2)C(=O)OC12CCN(C(=O)c1cccc(Cl)c1)CC2 (configuration not stated) | inactive
53 | CCOCC(=O)N1CC(c2nc(CCOc3cccc(C)c3)no2)C1 | inactive
54 | COc1ccc(Cl)cc1S(=O)(=O)N1CCCC(CNC(=O)c2ccco2)C1 (configuration not stated) | inactive
55 | COCc1nnc2n1CCC(NC(=O)NCCc1ccccc1)CC2 (configuration not stated) | inactive
56 | O=C(c1cccnc1)N1CCC(c2nnc(Cn3cccn3)n2C2CC2)CC1 | inactive
57 | Cc1ccncc1C(=O)N1[C@@H]2CC[C@H]1CC(NC(=O)c1ccc(F)cc1)C2 (some centres not stated) | inactive
58 | COC(=O)[C@@H]1Cc2c([nH]c3ccccc23)[C@H]2C[C@H](NCCNC(C)=O)C[C@@H](c3ccc(C)cc3)N21 | 25.1 µM (active)
59 | Cn1ncc2c(C(=O)N3CCN(c4ncccn4)CC3)cc(-c3ccc(C(F)(F)F)cc3)nc21 | 50.1 µM (active)
60 | COc1ccc(CNC(=O)NCC(=O)N2CCCCCCNC(=O)CC2c2ccccc2)cc1 (configuration not stated) | inactive
61 | Cc1cc(S(=O)(=O)N2CCCN(C)c3ccccc32)ccc1F | 79.4 µM (active)
62 | COc1ccc(-n2nc(C3CCN(C(=O)c4ccc(C)cc4)CC3)[nH]c2=O)cc1 | inactive
63 | CCNC(=O)C1(CCO)CCN(c2ncccn2)C1 (configuration not stated) | inactive
64 | CCOc1ccccc1NC(=O)CC[C@H]1NC(=O)c2ccccc2NC1=O | inactive
65 | COc1ccc(C(=O)NCc2nnc3ccc(-c4ccccc4)nn23)c(OC)n1 | inactive
66 | O=C(NCCNC(=O)c1ccccc1F)c1ccc(-c2cccc(C(F)(F)F)c2)cc1 | inactive
67 | Cc1cccc(NC(=O)Cn2nc3n(c2=O)CCCC3)c1 | inactive
68 | COc1cccc(-c2cn(C3CCN(C(=O)c4ccc(Cl)cc4)CC3)c(=O)[nH]2)c1 | inactive
69 | O=C1Nc2ccccc2CC12CCN(CC1CC1)C2 (configuration not stated) | inactive

Row | Compound | Potency
70 | CCOC(=O)C1(Cc2ccc(F)cc2F)CCCN(Cc2cccc(OC)c2O)C1 (configuration not stated) | 39.8 µM (active)
71 | O=C(O)CC1(CC(=O)N2CCN3C(=O)c4cc(-c5ccsc5)ccc4NC(=O)[C@H]3C2)CCCC1 | inactive
72 | CCCCN1C(=O)C(CC(=O)N2CCCCC2)Sc2ncccc21 (configuration not stated) | inactive
73 | CS(=O)(=O)N1CCCN(C(=O)Cc2cccc(F)c2)CCNC(=O)CC1c1ccccc1 (configuration not stated) | inactive
74 | O=C(NC1CC1)c1ccc(CC2CCN(C(=O)c3ccccn3)CC2)cc1 | inactive
75 | COCCC(=O)N1CCC2(CCC2NC(=O)COC)CC1 (configuration not stated) | inactive
76 | O=C(NCc1ccc2c(c1)OCO2)C1CCCN(Cc2cccc(-c3cccs3)c2)C1 (configuration not stated) | 28.2 µM (active)
77 | COc1ccc(CN2C[C@H](O)C[C@H]2c2nc(-c3ccc4c(c3)OCO4)no2)c(OC)c1OC | inactive
78 | COc1cccc(CNC(=O)c2cc(-c3ccc(Cl)nc3)nc3c2cnn3C)c1 | inactive
79 | O=C1CCN(Cc2ccncc2)CCCC(C(=O)Nc2cccc(F)c2)CCN1 (configuration not stated) | inactive
80 | O=C(NC[C@H]1O[C@@H](CO)[C@@H](O)[C@H]1N1CCOCC1)Nc1ccc(OC(F)(F)F)cc1 | inactive
81 | O=C1NC2(CCN(C(=O)c3ccccn3)C2)Oc2ccccc21 (configuration not stated) | inactive
82 | COc1ccc(-c2nc(CN3CCOC(CN)C3)c(C)o2)c2ccccc12 (configuration not stated) | 31.6 µM (active)
83 | COc1ccc(-c2nc(C(C)C)nc3c2CCN([S+](=O)([O-])c2cccc(C(F)(F)F)c2)CC3)cc1 | 39.8 µM (active)
84 | O=C(Nc1cccc(F)c1)N1CCCC(CN2CCOCC2)CC1 (configuration not stated) | inactive
85 | Cn1nc(C2CCCN2C(=O)NC2CCCCC2)n(Cc2ccccc2)c1=O (configuration not stated) | inactive
86 | COc1ccc(-c2cc(N3CCCC(NC(=O)c4cccc(Cl)c4)C3)n[nH]2)cc1 (configuration not stated) | 44.7 µM (active)
87 | O=C(C1CCCC1)N1Cc2ccccc2CC2(CCCCN2CC2CCNCC2)C1 (configuration not stated) | 25.1 µM (active)
88 | CN1c2cc(C(=O)Nc3ccccc3)ccc2C(=O)N2CCCCCC21 (configuration not stated) | 79.4 µM (active)
89 | CN(C)CC1(O)CCC2(CCN(C(=O)c3ccc4ccccc4n3)CC2)CC1 | inactive
90 | COCc1cc(CN2C[C@H](NC(=O)CO)[C@@H](C3CC3)C2)ccc1OC | inactive
91 | CN(C)C(C(=O)N1CCC(N2CCSCC2)CC1)c1cccc(F)c1 (configuration not stated) | inactive
92 | O=C(CCCc1ccccc1)Nc1ccc(-c2nnc3n2CCCC3)cc1 | inactive
